From PubChem BioAssay
Most compounds without a hit are left out; they make up all but 8% or so of the library.
LASV entry inh: Lassa virus entry inhibition. Lassa virus pseudotyped entry inhibition, cell-based qHTS. Potency, µM (highest dose often 49.2 µM), actives largely listed as inhibitors. 4.1% of 18,000 active. AID 720533
MARV entry inh: blocks Marburg virus binding or cell entry | AID 720532 | Potency, µM (titrated, usually from 49.2 µM), actives largely listed as inhibitors | Marburg virus pseudotype entry/binding inhibition, cell-based | 6.5% of 18,000 active
Of the large screens only hits and unclear results are named; the others gave an inactive call; ! = not confirmed by another sample. Calls follow the shape of the full dose curve; tested in HEK293 cells.

Cn1cc(C2=C(c3cn(C4CCN(Cc5ccccn5)CC4)c4ccccc34)C(=O)NC2=O)c2ccccc21	LASV entry inh inconclusive, MARV entry inh 7.1µM
CC(=O)OC[C@H]1O[C@H](C#Cc2ccccc2Cl)C=C[C@H]1OC(C)=O	none
CCC[C@@]1(CCc2ccccc2)CC(O)=C([C@H](CC)c2cccc(NS(=O)(=O)c3ccc(C(F)(F)F)cn3)c2)C(=O)O1	none
CCCCCCCCCCCC1=C(O)C(=O)C=C(O)C1=O	LASV entry inh 28µM!
COC[C@H]1CCCN1[C@H]1C[S+](=O)([O-])N[C@H]1COCc1ccccc1	none
CCc1cc2c(nc1CC)CCN(CCC(C)=NO[C@H](C)c1cn([C@H](CO)Cc3ccccc3)nn1)C2	MARV entry inh inconclusive
COC(=O)[C@H](CC(C)C)N(Cc1ccc(Br)cc1)S(=O)(=O)CCl	none
COc1ccccc1N1CCN(CCCCNC(=O)c2ccc(-c3ccc(C(C)=O)cc3)cc2)CC1	MARV entry inh inconclusive
CCCCCCCCCCC1=C(C)C(=O)C(OC)=C(OC)C1=O	none
CC(=O)OC[C@H]1O[C@H](CCON=C(C)CCC(=O)OC[C@H]2O[C@H](C#Cc3ccccc3)C=C[C@H]2Oc2ccc(C)cc2)C=C[C@H]1OC(C)=O	none
CN1CCC(=C2c3ccccc3CCc3sccc32)CC1	LASV entry inh 22µM!, MARV entry inh 11µM
C[C@]12C[C@@](C)(C=C1C=Cc1ccccc1)C(=O)C[C@H]2c1ccccc1	none
CN1C2CCC1CC(OC(c1ccccc1)c1ccc(Cl)cc1)C2 (centres undefined)	LASV entry inh 11µM, MARV entry inh 4µM
COc1cccc([C@@H]2Oc3ccc(OC)cc3C(=O)[C@@H]2OC(=O)N[C@H]2CCCc3ccccc32)c1	none
C=COCCN1C=C(C(=O)OCC)C(c2ccccc2)NC1=O (centres undefined)	none
O=C(/C=C/C#Cc1cccc(NS(=O)(=O)c2ccccc2)c1)NO	LASV entry inh 10µM, MARV entry inh inconclusive
COC(=O)C1=C(C(=O)OC)[C@@H]2Nc3ccccc3[C@@]23C[C@@H](C(=O)OC)N(C(=O)NC(C)(C)C)C3=N1	none
CC(=O)C1CCC2C3CCC4CC(O)CCC4(C)C3CC(O)C12C (centres undefined)	none
CO[C@H]1C[C@@H]2CC[C@@H](C)[C@@](O)(O2)C(=O)C(=O)N2CCCC[C@H]2C(=O)O[C@H](C(C)C[C@H]2CC[C@@H](O)[C@H](OC)C2)CC(=O)[C@H](C)/C=C(\C)[C@@H](O)[C@@H](OC)C(=O)[C@H](C)C[C@H](C)/C=C/C=C/C=C/1C (some centres undefined)	MARV entry inh inconclusive
COC(=O)C1=C(C(=O)OC)[C@@H]2N(C)c3ccccc3[C@@]23CCC(=O)N(Cc2cc(OC)c(OC)c(OC)c2)C3=N1	none
CC1=C(C(=O)Nc2ccc3[nH]ncc3c2)C(c2ccc(Cl)c(Cl)c2)CC(=O)N1 (centres undefined)	none
COCCN1C(=O)C2=C(C1=O)C1N(C)c3ccccc3[C@@]13C[C@@H](CO)N(C(=O)c1ccc(Br)cc1)C3=N2 (some centres undefined)	none
C[C@H]1C[C@@H](C)C(=O)[C@@H]([C@H](O)CC2CC(=O)NC(=O)C2)C1	LASV entry inh 3.5µM, MARV entry inh 1.1µM
CC(=O)OC[C@H]1O[C@@H](ON=C(C)CCN2CCCCc3nc(C)c(C)cc32)[C@H](OC(C)=O)[C@@H](OC(C)=O)[C@H]1OC(C)=O	none
O=C(O)C1=CC(=C(c2ccc(O)c(C(=O)O)c2)c2ccc(O)c(C(=O)O)c2)C=CC1=O	MARV entry inh 0.44µM
C[C@H]1CC[C@H]2C(=O)O[C@H](CO)CN2[C@H]1c1ccc(Br)cc1	none (no result: LASV entry inh)
O=S1(=O)CCSCCN1Cc1ccc(Br)cc1	none
Nc1ccc(S(=O)(=O)Nc2ccccc2)cc1	none
N#Cc1cc2c(OCC(O)CN3CCN(C(c4ccccc4)c4ccccc4)CC3)cccc2[nH]1 (centres undefined)	LASV entry inh 16µM, MARV entry inh 8.9µM
C[C@@H](ON=C1[C@H]2CCn3c(=O)n(-c4ccccc4)c(=O)n3[C@@H]2[C@H](O)[C@@H]2O[C@H]12)c1cn([C@@H]2COC[C@@H]2O)nn1	none
CNC(=O)c1cncc(C=Cc2c(Cl)cccc2Cl)c1	none
C[C@H]1C[C@H](C)C(=O)[C@@H]([C@H](O)CC2CC(=O)NC(=O)C2)C1	LASV entry inh 3.2µM, MARV entry inh inconclusive
C=CCN1c2ccccc2[C@]23CCC(=O)N(CCCOC(C)C)C2=NC(C(=O)OC)=C(C(=O)OC)[C@H]13	none
C[C@@H](C(=O)OC1C[C@H]2CC[C@@H](C1)N2C)c1ccc(Br)cc1 (some centres undefined)	MARV entry inh inconclusive
C=CCN1C(=O)[C@@]2(CC(C)=CC[C@@H](C)O2)c2ccccc21	none
Cc1cc(OCCOCC[N+](C)(C)Cc2ccccc2)ccc1C(C)(C)CC(C)(C)C	LASV entry inh 25µM, MARV entry inh 22µM
C#CCCCON=C1C[C@@H](O)[C@H](O)[C@H]2[C@@H]3C(=O)N(C4CCCCC4)C(=O)[C@@H]3CC[C@H]12	MARV entry inh inconclusive
CCNC(=O)[C@@H]1CCCN1C(=O)[C@H](CCCN=C(N)N)NC(=O)[C@H](CC(C)C)NC(=O)[C@@H](Cc1c[nH]c2ccccc12)NC(=O)[C@H](Cc1ccc(O)cc1)NC(=O)[C@H](CO)NC(=O)[C@H](Cc1c[nH]c2ccccc12)NC(=O)[C@H](Cc1cnc[nH]1)NC(=O)[C@@H]1CCC(=O)N1	LASV entry inh 3.2µM, MARV entry inh inconclusive
c1ccc(CCNc2nc(-c3ccccc3)cs2)cc1	LASV entry inh 16µM, MARV entry inh inconclusive
C[N+]1(C)[C@@H]2CC[C@H]1CC(OC(=O)c1c[nH]c3ccccc13)C2 (some centres undefined)	none
COC(=O)c1cc(C(=O)OC)n2c(C)cc3ccccc3c12	none
C=C[C@H]1CCC=C2C(=O)CCC[C@H]21	none
COC(=O)C1=C(C)N(Cc2ccccc2)C(=NCCc2cccnc2)NC1c1ccccc1 (centres undefined)	none
COc1cccc(-c2c[nH]c3c(NN=Cc4ccncc4)ncnc23)c1	MARV entry inh inconclusive
CN[C@@]1(c2ccccc2Cl)CCCCC1=O	none
Cc1ccc(CN2[C@@H](C)[C@@H](C)Oc3c(Cl)cccc3[S+]2(=O)[O-])cc1	none
OCCN1CCN(CC/C=C2/c3ccccc3Sc3ccc(C(F)(F)F)cc32)CC1	LASV entry inh 13µM, MARV entry inh 5.6µM
OCCOCCN1CCN([C@@H](c2ccccc2)c2ccc(Cl)cc2)CC1	MARV entry inh inconclusive
Cc1cc(O)c2c(c1)C(=O)c1cccc(O)c1C2=O	none
Cc1ccc(S(=O)(=O)NCl)cc1	none
COc1cccc(/C=C/C(=O)O)c1C(C)C	none
Cc1cc2c(c(=O)n1-c1ccccc1)[C@H]1O[C@](c3ccsc3)(Cc3cc(C#N)ccc31)O2	none
C#CCCCON=C1C[C@@H](O)[C@H](O)[C@H]2[C@@H]3C(=O)N(Cc4ccc5c(c4)OCO5)C(=O)[C@@H]3CC[C@H]12	MARV entry inh inconclusive
NC(=O)c1ccc2c(-c3ccnc(NCCCO)n3)c(-c3ccc(F)cc3)nn2c1	MARV entry inh inconclusive
COC(=O)[C@@]1(C=C2c3ccc(F)cc3[C@@H](OC)[C@@H]2C)[C@@H]2C=CC[C@@H]21	MARV entry inh inconclusive
CCCCc1oc2ccccc2c1C(=O)c1cc(I)c(OCCN(CC)CC)c(I)c1	MARV entry inh 20µM (no result: LASV entry inh)
COc1cc2c(cc1OC)[C@@H]1O[C@](c3ccsc3)(C2)Oc2cc(C)n(Cc3ccccc3)c(=O)c21	MARV entry inh inconclusive
CN1CCCN([C@@H](c2ccccc2)c2ccc(Cl)cc2)CC1	MARV entry inh 11µM
